Data on 21 molecules can be found in PubChem BioAssay (NCI).

Assay [1] is described as follows: NCI Yeast Anticancer Drug Screen. Data for the rad50 strain (AID 155).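 Also: 0% = growth of vehicle-only cultures of the same strain.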 The following applies: S. cerevisiae rad50 strain growth inhibition; at 50.0 µM; active compounds read high. An outline of the steps:
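Readout: growth inhibition relative to vehicle-treated cultures. Compound exposure was carried out in a genetically defined yeast strain deficient in DNA damage repair.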

A short description of assay [2]: NCI Yeast Anticancer Drug Screen. Data for the mec2-1 strain (AID 157). To be noted: S. cerevisiae mec2-1 strain, at 50.0 µM, active compounds read high. Put shortly: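 Each compound was tested on mec2-1 yeast, a strain altered in DNA damage repair or cell cycle control. Growth inhibition is reported relative to vehicle.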
Assay [3] is described as follows: NCI Yeast Anticancer Drug Screen. Data for the sgs1 mgt1 strain (AID 161).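 Also: 0% = growth of cultures given vehicle only.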 To be noted: S. cerevisiae sgs1 mgt1 strain, at 50.0 µM, active compounds read high. An outline of the steps: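 Genetically altered yeast, compound exposure, growth inhibition relative to vehicle.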
Assay [4] is described as follows: NCI Yeast Anticancer Drug Screen. Data for the cln2 rad14 strain (AID 165).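 Also: 0% = growth equal to vehicle treated cultures.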 To be noted: S. cerevisiae cln2 rad14 strain, at 50.0 µM, active compounds read high. An outline of the steps: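 Test compounds were added to cln2 rad14 yeast cultures; inhibition of growth was then determined by comparison with vehicle treatment.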
Assay [5] can be described thus: NCI Yeast Anticancer Drug Screen. Data for the bub3 strain (AID 167). To be noted: S. cerevisiae bub3 mutant strain, at 50.0 µM, active compounds read high. An outline of the steps:
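Readout: yeast growth inhibition, expressed relative to vehicle-only wells. The test organism is a mutant strain from a panel with lesions in DNA repair or checkpoint genes.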

Assay [6] in a line: NCI Yeast Anticancer Drug Screen. Data for the mlh1 rad18 strain (AID 175). To be noted: S. cerevisiae mlh1 rad18 strain growth inhibition; at 50.0 µM; active compounds read high. Put shortly: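 Inhibition values reflect reduced growth of mutant yeast versus vehicle-treated controls following compound exposure; the mutations affect DNA damage repair.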

This is part of a sample that, as a whole, favours compounds with a hit. Of some 79,000 tested, about 15% had one in any assay. A number with no mark means an inactive call. Activity calls are given as the source filed them. Rule as the data show it: active = growth inhibition above about 70%; inactive = the rest.

Take `Cc1cc(=O)[nH]c2c1CCCC2`: the growth inhibition in assay [1] was -13.7%; in assay [2], 10.8%; in assay [3] it was 10%; in assay [4] it was -38.4%; in assay [5] it was -26.6%; in assay [6], 8.25%.
Take `CP(=O)(c1ccccc1)c1ccccc1OCCCOCCCOc1ccccc1P(C)(=O)c1ccccc1` (stereo unspecified): the growth inhibition in assay [1] was -4.8%; in assay [2], 3.4%; in assay [3] it was 0.45%; in assay [4], 8.1%; in assay [5], -3.55%; in assay [6] it was -10.6%.
With `N#CC1CCCCCCCCCCC(=O)N(CCCl)C1=O` (stereo unspecified), the growth inhibition in assay [1] was -4.25%; in assay [2], -0.45%; in assay [3] it was 13.2%; in assay [4], 6.2%; in assay [5], -12.9%; in assay [6] it was -7.05%.
Take `Oc1ccc(Cl)cc1C1=NC(/N=C\c2ccccc2)=NC(c2ccccc2)C1` (stereo unspecified): the growth inhibition is -0.7% in assay [1]; -4.05% in assay [2]; -43% in assay [3]; -8.1% in assay [4]; -36.8% in assay [5]; -45% in assay [6].
As to `CC(=O)c1cccc(NC(=O)Oc2ccc(F)cc2Cl)c1`, the growth inhibition was -2.3% in assay [1]; 29.1% in assay [2]; 18.8% in assay [3]; -13.6% in assay [4]; 12.9% in assay [5]; -1.8% in assay [6].
On to `CCCC(C)C(=O)OCCOCC` (stereo unspecified), for which the growth inhibition in assay [1] was 4.55%; in assay [2] it was 2.8%; in assay [3] it was -1.5%; in assay [4] it was -32.4%; in assay [5], 9.3%; in assay [6], 49.9%.
`CC(C)CC1CC(=O)C(=O)C(CC(C)C)C1` (stereo unspecified): the growth inhibition in assay [1] was 8.25%; in assay [2], 0.5%; in assay [3], 3.45%; in assay [4], -17.5%; in assay [5] it was 3.95%; in assay [6], -1.05%.
Turning to `COC1=NN2C(OC)(c3ccccc3)c3c(-c4ccccc4)sc(-c4ccccc4)c3C2(c2ccccc2)S1` (stereo unspecified), the growth inhibition in assay [1] is 29.4%; in assay [2], 2.1%; in assay [3], 5.15%; in assay [4], 37.6%; in assay [5], 1.9%; in assay [6], 5.5%.
As to `O=C1c2cc([N+](=O)[O-])ccc2-c2c(I)cccc21`, the growth inhibition was 4.25% in assay [1]; 2.7% in assay [2]; -5.35% in assay [3]; 5.75% in assay [4]; -9.25% in assay [5]; -6.45% in assay [6].
For `CCCCCCCCCCCCCCCC(=O)N(CCCC)CCCC`, the growth inhibition is 3.55% in assay [1]; 5.7% in assay [2]; -4.05% in assay [3]; 11.9% in assay [4]; 3.4% in assay [5]; 8.85% in assay [6].
In the case of `COc1cc2c(c(OC)c1OC)-c1ccc(SC)c(=O)cc1[C@@H](NC(=O)CO)CC2`, the growth inhibition in assay [1] was 30%; in assay [2], 14.3%; in assay [3], 19.6%; in assay [4], 19.6%; in assay [5], 21.1%; in assay [6], 22.2%.
Take `COc1cc(OC)c(OCc2ccccc2)c(OC)c1`: the growth inhibition in assay [1] was 12.2%; in assay [2], 0.25%; in assay [3] it was -0.25%; in assay [4], 2.45%; in assay [5], -2.5%; in assay [6], -17.2%.
In the case of `S=C1N=C2c3ccccc3C2C(=S)S1` (stereo unspecified), the growth inhibition in assay [1] is -4.8%; in assay [2] it was -12.8%; in assay [3], 0%; in assay [4], -24.9%; in assay [5], 4.75%; in assay [6] it was -7.25%.
With `OC1CCC2OC12` (stereo unspecified), the growth inhibition was 7.3% in assay [1]; 0.55% in assay [2]; 18.2% in assay [3]; 0.4% in assay [4]; -1.3% in assay [5]; 2% in assay [6].
Take `CC(C)(C)C(=O)/C=C/c1ccc(Oc2ccccc2)cc1`: the growth inhibition is 27.8% in assay [1]; -28.7% in assay [2]; 4.05% in assay [3]; -15.6% in assay [4]; -19.8% in assay [5]; -20.8% in assay [6].
Turning to `N#C/C(c1ccccc1)=[N+](/[O-])O`, the growth inhibition is 2.55% in assay [1]; -4.9% in assay [2]; 2.5% in assay [3]; -20.7% in assay [4]; -17.5% in assay [5]; 13.7% in assay [6].
As for `BrC1CCC(Br)C(Br)CCC1Br` (stereo unspecified), the growth inhibition is 46.5% in assay [1]; 54.9% in assay [2]; 55.1% in assay [3]; 31.8% in assay [4]; 60% in assay [5]; 70.4% (active) in assay [6].
`CS(=O)(=O)ON1C(=O)c2ccccc2C1=O`: the growth inhibition was 9.9% in assay [1]; -52% in assay [2]; -3.9% in assay [3]; 6.5% in assay [4]; -2.6% in assay [5]; -9.55% in assay [6].
Consider `COCCC(N)C(=O)O` (stereo unspecified), for which the growth inhibition was 6% in assay [1]; -13.3% in assay [2]; -15% in assay [3]; -22.8% in assay [4]; -11.6% in assay [5]; 2.65% in assay [6].
For `CC1(c2ccccc2)CCN(C2CC2)CO1` (stereo unspecified), the growth inhibition in assay [1] was 34.6%; in assay [2] it was 15.2%; in assay [3], 51.6%; in assay [4], 45.2%; in assay [5], 48.5%; in assay [6] it was -52%.
Turning to `Nc1ccc2nnn(OC3CCCC3)c2c1`, the growth inhibition is 40.2% in assay [1]; 13.9% in assay [2]; 3.55% in assay [3]; 9.4% in assay [4]; -4.05% in assay [5]; 0.4% in assay [6].
